# Shown are actives, neighbours in structure and some others; about 2.1% of the full set was active somewhere.
# Rpn11 inh: inhibitors of human proteasome Rpn11 | O00487 | human 26S proteasome, Ub4-pepOG fluorescence polarization; 20S core pre-blocked with epoxomicin | inhibition, % at 20 µM | 360,000 tested, 0.59% active;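 active = inhibition at 20 µM, scaled to each plate's controls, above about 33%, limit read from the data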
# Target sequence (O00487 whole entry, looked up): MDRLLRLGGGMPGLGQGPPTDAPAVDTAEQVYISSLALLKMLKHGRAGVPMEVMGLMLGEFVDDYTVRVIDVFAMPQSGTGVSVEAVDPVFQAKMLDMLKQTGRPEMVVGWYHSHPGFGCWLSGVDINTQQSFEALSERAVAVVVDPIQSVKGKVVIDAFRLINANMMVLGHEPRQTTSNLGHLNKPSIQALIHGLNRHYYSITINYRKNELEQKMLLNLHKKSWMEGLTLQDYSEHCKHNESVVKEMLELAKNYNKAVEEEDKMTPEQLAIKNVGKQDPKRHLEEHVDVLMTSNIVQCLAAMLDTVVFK
# Myeloid diff 2: myeloid differentiation induction. ER-HoxA9 myeloid progenitors, lysozyme-GFP differentiation, flow cytometry. calls only at 10 µM. 360,000 tested, 1% active. AID 624256;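 active = normalized GFP-positive differentiation at or above the plate's own cutoff, the solvent-only control mean plus 3 SD; inconclusive = no clear call, values can overlap the other calls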;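 also: cells exposed to compound for four days before flow analysis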
# HNF4A DNA FP: change in binding of human HNF4 alpha to DNA | P41235 | HNF4a-FITC DNA binding, fluorescence polarization, 1 h | activity change, % at 10 µM | 360,000 tested, 0.3% active | AID 1224865; in the data active = activity change above about 30%, passing the limit was not always enough
# TPT1 inh: C. albicans TPT1 enzyme inhibition. recombinant caTPT1, FP RNA substrate dephosphorylation. inhibition, % at 5 µM. 300,000 tested, 0.81% active;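 active = inhibition above the mean of all tested compounds plus 3 SD, set per screening campaign, cut at about 24% in these data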;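 also: plate controls were DMSO alone for no effect and ferristatin control at 100 nM for full effect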
# TPT1 inh confirm: TPT1 (C. albicans) inhibition, confirmation; recombinant caTPT1, fluorescence polarization, RNase T1 coupled; inhibition, % at 5 µM; shares compounds with TPT1 inh; AID 2149; 2,400 tested, 74% active;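 active = inhibition above the primary screen limit, the mean inhibition of all tested compounds plus 3 SD, cut at about 25% in these data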
# RNase T1 counter: counter-screen for TPT1 inhibitors: inhibitors of Aspergillus oryzae RNase T1; shares compounds with TPT1 inh; 2,400 tested, 83% active; AID 2153; inhibition, % at 5 µM; RNase T1 cleavage, fluorescence polarization, 1536-well;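 active = inhibition above the solvent-only control well mean plus 3 SD, limit set per screening run, cut at about 23% in these data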;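 also: plate controls were DMSO wells with enzyme for no effect and wells without RNase T1 for full effect; inhibitors block cleavage so intact labeled substrate keeps polarization high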
# Numbers without * were called inactive; i = inactive; ? = inconclusive; · = no result shown; + = active, no number.
SMILES,Rpn11 inh,Myeloid diff 2,HNF4A DNA FP,TPT1 inh,TPT1 inh confirm,RNase T1 counter
CCOc1cc(/C=C2\SC(=S)N(NS(=O)(=O)c3ccccc3)C2=O)ccc1O,·,i,15,13,·,·
O=C(N/N=C/c1cc(Br)cc(Br)c1O)c1cccc(S(=O)(=O)N2CCOCC2)c1,·,i,85,48*,55*,54*
Cc1ccc(NC(=O)CN2C(=O)N/C(=C/c3ccc(C)s3)C2=O)cc1,·,i,101,71*,66*,76*
COc1ccc(CCNC(=O)c2ccc3c(c2)S(=O)(=O)N=C2CCCCCN23)cc1,2,i,2,-1,·,·
CCN1C(=O)/C(=C/C2=Cc3ccccc3OC2C)SC1=S (configuration not stated),·,i,91*,43*,93*,98*
COc1ccc(/C=C2\Oc3cc(OCC(=O)N4CCC(C(=O)O)CC4)ccc3C2=O)c(OC)c1,·,i,37,65*,90*,98*
CCN(CC)c1ccc(/C=c2\sc3nnc(-c4ccccc4Cl)n3c2=O)cc1,·,i,87,+,176*,163*
Cc1ccc(CSc2nc3ccccc3c(=O)[nH]2)cc1,-2,i,-1,0,·,·
NC(=O)[C@@H]1[C@@H]2C(=O)N(c3ccc(F)cc3)C(=O)[C@@H]2[C@H]2C=Cc3ccccc3N21,12,i,12,7,·,·
O=C(COC(=O)CNC(=O)c1cccs1)Nc1ccc(C(F)(F)F)cc1[N+](=O)[O-],-3,i,1,-1,·,·
O=C(O)c1ccc(-c2ccc(/C=N/Nc3ccc([N+](=O)[O-])cc3)o2)cc1,·,+,129,130*,135*,129*
COc1cc(/C=C2\SC(c3ccc(C)cc3)=NC2=O)ccc1O,142*,i,78*,80*,98*,101*
CCCCNc1c(-c2ccc(-c3ccc(C(C)=O)cc3)c(OC)c2)nc2cnccn12,7,i,12,26*,52*,63*
O=C(CCN1C(=O)/C(=C/c2ccco2)SC1=S)Nc1ccc(O)cc1C(=O)O,13,i,-38,·,·,·
COCCNC(=S)N1CCOCC1,-4,i,-4,0,·,·
CC(C(=O)O)N1C(=O)/C(=C/C=C/c2ccco2)SC1=S (configuration not stated),·,i,-47,61*,34*,45*
O=C(N/N=C\c1c(O)ccc2ccccc12)c1ccc(Cn2cccn2)o1,·,?,12,40*,45*,49*
N#C/C(=C\c1ccc(O)c(O)c1)C(=O)c1ccc(O)c(O)c1,·,i,-7,27*,69*,74*
CCn1c(-c2ccccc2Cl)nn(CC(=O)NCCc2ccccc2)c1=S,-9,i,3,1,·,·
FC(F)(F)c1cccc(OCC2CNC(=S)O2)c1 (configuration not stated),0,i,1,-2,·,·
O=C(COc1ccc2c3c(c(=O)oc2c1)CCC3)NCc1cccnc1,-2,i,0,0,·,·
COc1ccc(-n2c(NC(=O)c3ccco3)c(C#N)c3nc4ccccc4nc32)cc1,30,+,32,36*,45*,55*
COc1cc(OC)c(C(=O)NC23CC4CC(CC(C4)C2)C3)cc1OC,3,i,-1,3,·,·
CC1=NOC(=O)/C1=C/c1ccc(N(C)C)cc1,·,·,·,78*,97*,114*
CCOC(=O)c1c(-c2ccccc2)csc1NC(=O)/C(C#N)=C/c1ccc(O)c(OC)c1,·,+,141,178*,192*,174*
CC1(C)CC(=O)C(N=Nc2ccc(F)cc2)=C(O)C1,-3,i,0,-1,·,·
CCOC(=O)c1sc(N)c(C#N)c1COC(=O)CNC(=O)c1cc(OC)c(OC)c(OC)c1,·,i,99*,79*,92*,103*
Cc1ccc(CC(=O)Nc2nccs2)cc1,-3,i,0,-1,·,·
COc1cccc(C(=O)CC(C#N)c2ccc(F)cc2)c1 (configuration not stated),0,i,5,0,·,·
